Reference: PubChem BioAssay AID2625 (National Center for Advancing Translational Sciences (NCATS), 2010)
Results filed as inconclusive are left out. The source made the active and inactive calls. Calls come from the whole dose curve; as a rule, active = well fitted curve in the direction sought with a large enough effect; inconclusive = small, poorly fitted or top-dose-only effect, or effect the other way, or another doubt; inactive = no such curve, though single readings can be large or run the other way.

Each molecule was assayed against Pyruvate kinase PKLR (Homo sapiens) (UniProt P30613) (assay: Secondary LDH Assay for Activators of Human Liver Pyruvate Kinase: for Probe SAR). Settings: purified hPK-L, LDH-coupled NADH fluorescence kinetic; series mostly up to 58.2 µM.
How it was run: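 Kinetic LDH-coupled read-out: NADH fluorescence loss followed every 30 s for 3–6 min gave initial rates. Reaction: 10 nM human liver PK, 0.1 mM PEP, 4 mM ADP, 0.2 mM NADH, 50 mM Tris-Cl pH 8.0; activation normalised to fructose-bis-phosphate.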

Pyruvate kinase PKLR (Homo sapiens), sequence (P30613 whole entry, looked up): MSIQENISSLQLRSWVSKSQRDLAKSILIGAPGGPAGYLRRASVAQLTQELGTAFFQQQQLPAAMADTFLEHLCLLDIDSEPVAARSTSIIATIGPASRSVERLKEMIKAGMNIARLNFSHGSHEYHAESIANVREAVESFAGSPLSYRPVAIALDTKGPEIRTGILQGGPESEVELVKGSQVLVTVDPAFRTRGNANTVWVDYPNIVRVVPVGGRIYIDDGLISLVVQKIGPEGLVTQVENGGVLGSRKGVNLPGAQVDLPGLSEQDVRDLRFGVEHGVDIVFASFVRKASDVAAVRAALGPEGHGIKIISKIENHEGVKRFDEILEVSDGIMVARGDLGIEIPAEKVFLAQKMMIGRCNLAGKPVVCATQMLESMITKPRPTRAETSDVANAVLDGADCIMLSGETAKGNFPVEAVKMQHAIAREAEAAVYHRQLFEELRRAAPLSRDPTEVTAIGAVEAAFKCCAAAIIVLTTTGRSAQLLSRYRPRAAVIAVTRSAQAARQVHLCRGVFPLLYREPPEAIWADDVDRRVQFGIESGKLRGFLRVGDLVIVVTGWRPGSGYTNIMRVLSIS

outcome, inactive:
Cc1ccc(-c2nc3cnccn3c2Nc2ccc(C(C)C)cc2)o1
O=C1CCc2cc(S(=O)(=O)Nc3ccc4c(c3)OCCO4)ccc2N1
O=C1CCc2cc(S(=O)(=O)Nc3ccc(-c4ccccc4)cc3)ccc2N1
O=C1c2ccccc2C(=O)N1c1noc2ccccc12
Cc1ccc(N[S+](=O)([O-])c2cc3c(cc2CCc2ccccc2)NC(=O)CO3)cc1C
